The campaign covered roughly 16,000 compounds. About 4,000 (25%) were called active. Roughly 26% stayed inconclusive and do not appear here. Calls come from the whole dose curve; as a rule, active = well fitted curve in the direction sought with a large enough effect; inconclusive = small, poorly fitted or top-dose-only effect, or effect the other way; inactive = no such curve, though single readings can be large or run the other way. The list is a sample of the results.
Each molecule was assayed against Cytochrome P450 2C9 (Homo sapiens) (UniProt P11712) (assay: Cytochrome panel assay with activity outcomes). Conditions: recombinant CYP, pro-luciferin dealkylation, luminescence, p450-cyp2c9; series mostly up to 57.1 µM; activity, negative = inhibition: at the top concentration.
Sequence of Cytochrome P450 2C9 (Homo sapiens) (P11712 whole entry, looked up): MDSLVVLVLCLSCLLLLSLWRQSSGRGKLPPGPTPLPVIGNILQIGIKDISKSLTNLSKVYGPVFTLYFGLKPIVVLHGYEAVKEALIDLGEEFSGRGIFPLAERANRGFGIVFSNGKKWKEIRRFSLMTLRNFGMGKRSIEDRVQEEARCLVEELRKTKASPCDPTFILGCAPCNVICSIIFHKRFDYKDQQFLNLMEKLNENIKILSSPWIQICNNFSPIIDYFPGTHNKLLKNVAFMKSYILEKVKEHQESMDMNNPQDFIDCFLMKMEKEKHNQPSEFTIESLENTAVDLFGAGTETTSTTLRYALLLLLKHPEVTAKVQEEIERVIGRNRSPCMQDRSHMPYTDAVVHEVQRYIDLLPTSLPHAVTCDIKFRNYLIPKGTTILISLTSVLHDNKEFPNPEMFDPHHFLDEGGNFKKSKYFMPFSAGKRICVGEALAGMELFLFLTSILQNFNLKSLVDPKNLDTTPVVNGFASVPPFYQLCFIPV
% is set by controls: 0 for no effect and ±100 for the full control effect.

activity, negative = inhibition, inactive:
COc1ccc2nc(N)sc2c1 -0.783%
N[C@@H](Cc1c[nH]c2ccc([N+](=O)[O-])cc12)C(=O)O 9.84% [at 11.4 µM]
Cn1c(=O)c2[nH]c(CCCCc3nc4c([nH]3)c(=O)n(C)c(=S)n4C)nc2n(C)c1=S -2.51% [at 11.4 µM]
Cc1noc(C)c1C(=O)N1CCC2(CC1)CN(c1ccccc1)C2 1.9%
COc1cccc(Nc2ncc3nc(C)c(=O)n(C)c3n2)c1 -11.4%
c1ccc(-c2nnn(CCN3CCCCC3)n2)cc1 3.45% [at 11.4 µM]
Nc1nc2n[nH]nc2c(=O)[nH]1 -12.4% [at 25.6 µM]
Cc1ccc(NC(=O)CN2C(=O)S/C(=C\c3cccn3C)C2=O)cc1 -7.98%
COCCCNC(=O)C1C2C=CC3(CN(Cc4ccc(C)cc4)C(=O)C13)O2 (centres undefined) 9.83%
Cc1cnc(CNc2ncncc2-c2ccccc2C)cn1 3.37% [at 2.29 µM]
NC(=S)c1ccc[n+]([C@@H]2O[C@@H](COP(=O)([O-])OP(=O)(O)OC[C@@H]3O[C@@H](n4cnc5c(N)ncnc54)[C@@H](OP(=O)(O)O)[C@H]3O)[C@@H](O)[C@H]2O)c1 -19.2%
CN(C)C(=O)c1ccc(-c2cncnc2NCc2cccnc2)cc1 8.29% [at 2.29 µM]
C[C@H](Nc1ncnc2sc3c(c12)CCC3)C(=O)O -3.13%
CCOC(=O)CSc1nnc(Cc2cc(=O)[nH]c(=O)[nH]2)n1-c1cccc(OC)c1 -0.051%
c1ccc(C(CCN2CC3CCC(CC3)C2)c2ccccc2)cc1 8.36% [at 11.4 µM]
CC(Cc1ccccc1)N/C=C1\CC(=O)NC1=O (centres undefined) 6.55%
COc1cccc(CC(C(=O)Nc2cc(C)ccc2C)c2nn[nH]n2)c1OC (centres undefined) -15.9%
Cc1cc(C)c(NC(=O)C2CCCN2C)c(C)c1 (centres undefined) 1.9%
OC[C@@H]1O[C@@H](O)[C@H](N=Cc2ccc3c(c2)OCO3)[C@@H](O)[C@@H]1O 12.1% [at 11.4 µM]
CCn1c(N)nc2ccccc21 -20%
C=CC[C@H](N)C(=O)O -11%
COc1ccc(-c2nc3cnc(N4CCN(C)CC4)nc3n(C)c2=O)cc1 -18.2%
CCc1ccc(-c2ccc(C(=O)C(F)(F)F)[nH]2)cc1 -28.7%
CN(C)CCN1C(=O)C(O)=C(C(=O)c2cc3ccccc3o2)C1c1cccc(Br)c1 (centres undefined) -9%
Nc1ncnc2c1ncn2C1CCCC1 -3.04%
C=CCNCCCCOc1c(Cl)cc(C)cc1Br 28.8%
O=C(/C=C/c1ccc(Cl)cc1)NCCN1CCOCC1 -18.9%
O=C(c1ccco1)N1CCC[C@@]2(CCN(Cc3ccccc3)C2)C1 2.14%
Cc1nc2cnc(N(C)C)nc2n(C)c1=O -11.2%
CCN1CCN(C(=O)CCc2nc3ccccc3c(=O)[nH]2)CC1 -18.2%
Cc1c(NC(=O)CN2C(=O)C3C4C=CC(C4)C3C2=O)c(=O)n(-c2ccccc2)n1C (centres undefined) -21.2%
N#Cc1c(-c2ccc3c(c2)OCO3)ccn2nc(-c3cccc(C(F)(F)F)c3)nc12 6.23%
CCN(c1ccccc1)c1cc(NC)[n+](C)c(C)n1 5.78%
CO[C@H]1COC(=O)C/C=C\[C@H](C)COC(=O)[C@@H](OCc2ccccc2)/C=C\[C@@H]1C -4.97% [at 11.4 µM]
CCn1c(C)cc(/C=C2\NC(=O)N(Cc3ccc(Cl)cc3)C2=O)c1C -25.1%
O=C(O)Cc1cc(Cl)ccc1O 12.8% [at 11.4 µM]
Cc1noc(C)c1C(=O)N1CCC[C@@]2(CCN(c3ncccn3)C2)C1 -5.51%
CCOc1ccc(Cl)cc1CNCCNCC(C)O (centres undefined) 6.63%
C/C(CCN1CCCCc2nc(C)c(C)cc21)=N\OC[C@@H](O)COCc1ccco1 -10.7% [at 11.4 µM]
O=C(c1csnn1)N1CCC2(CC1)CCN(c1ncccn1)CC2 6.9%
O=C(Nc1ccc(C(=O)Nc2ccc(C(=O)Nc3ccc(S(=O)(=O)O)c4cc(S(=O)(=O)O)cc(S(=O)(=O)O)c34)cc2)cc1)Nc1ccc(C(=O)Nc2ccc(C(=O)Nc3ccc(S(=O)(=O)O)c4cc(S(=O)(=O)O)cc(S(=O)(=O)O)c34)cc2)cc1 -1.99%
O=C1C2C3C=CC(C3)C2C(=O)N1c1ncn[nH]1 (centres undefined) 4.59%
O=C(Cn1nc(C(F)F)cc1C(F)F)N/N=C/c1ccc2c(c1)OCO2 -10%
CC(/C=C/c1ccco1)=N/NC(=O)c1ccccc1Cl -14.2%
COc1ccc2[nH]cc(CCNc3cc(-c4ccoc4)ncn3)c2c1 -23.3% [at 2.29 µM]
CCC(=O)NC(NCC1CCCO1)C(Cl)(Cl)Cl (centres undefined) -27.2%
CN(C)CCCN=c1c2ccccc2n(C)c2[nH]c(=O)n(C)c(=O)c12 -3.97% [at 11.4 µM]
Cc1cccc(NC(=O)c2ccc([N+](=O)[O-])o2)n1 -15.3%
C=C1CCO[C@@]2([C@H](O)[C@@](C)(O)CO)NC(=O)[C@]1(O)NC2=O 5.79% [at 11.4 µM]
COc1ccccc1CNc1ccnc(-c2ccccc2Cl)n1 -21.6% [at 2.29 µM]
CCC(c1nnnn1CCOC)N1CCN(C(=O)c2ccco2)CC1 (centres undefined) -40.7%
COc1ccc(-c2nc3c([nH]2)c(=O)n(C)c(=O)n3C)c(OC)c1 4.05%
O=C(Nc1ccc2nc(SCc3ccc(Cl)cc3)sc2c1)c1ccccc1C(=O)N1CCOCC1 -9.43%
Nc1nc(Cl)cc(NCCO)n1 2.74% [at 11.4 µM]
Nc1nonc1-n1nncc1-c1ccccc1 -0.506%
Cc1cc(C)n(CC(=O)N/N=C/c2ccco2)n1 16.2%
N#Cc1cccc(-c2nc3cnc(N4CCOCC4)nc3n(C3CC3)c2=O)c1 -15.8%
O=c1c(-c2ccc(Cl)cc2)[n+]([O-])c2ccccc2n1OCc1ccccn1 -25.4%
CC(=O)N(C)c1nnc(-c2cnccn2)s1 25.9%
CC(=O)c1[nH]c(C)c(C(C)=O)c1C -32.9%
COc1ccccc1-c1nc(N(C)Cc2ccco2)c2ccccc2n1 -7.62% [at 2.29 µM]
CCCC(=O)Nc1cc(-c2cn3cccnc3n2)ccc1OC -21.9%

AC50, active:
O=c1[nH]c(SCc2c(Cl)c(Cl)c(Cl)c(Cl)c2Cl)nc(=S)[nH]1 1.26 µM
CC1=NN(c2ccc(F)cc2)C(=O)C1C(c1cccc(O)c1)c1c(C)[nH]n(-c2ccc(F)cc2)c1=O (centres undefined) 4.47 µM
Cc1ccc(Nc2ccc(-n3ccnc3)nn2)cc1C 0.0794 µM
CCCC(=O)NC(Nc1ccccc1F)C(Cl)(Cl)Cl (centres undefined) 8.91 µM
N.N.O=C(O)C1(C(=O)O)CCC1.[Pt] 3.98 µM
CC1=C(C#N)C(Nc2ccc(Cl)cn2)(C(F)(F)F)C(=O)N1 (centres undefined) 14.1 µM
Fc1ccc(-c2cnc(-c3cccs3)o2)cc1 12.6 µM
CCC/C=C(\CCC)C(NS(=O)(=O)c1ccc(Cl)cc1)c1ccccc1 (centres undefined) 2.51 µM
Cc1nn(Cc2ccc(Cl)cc2)c(C)c1NC(=O)CSc1nc2c(c(C(F)(F)F)n1)CCc1ccccc1-2 1.41 µM
O=C1C2=C(NC(=S)NC2c2ccc(Cl)cc2)NC(c2ccc(Cl)cc2)N1c1ccc(Cl)cc1 (centres undefined) 11.2 µM
CN(C)c1ncc2nc(CCc3ccccc3)c(=O)n(CCC#N)c2n1 15.8 µM
Cc1sc(NC(=O)c2ccco2)c(C(c2ccncc2)N2CCOCC2)c1C (centres undefined) 2.24 µM
CCOC(=O)CCCc1c[nH]c2ccccc12 7.94 µM
CCCCCN=c1ccn(Cc2ccccc2)c2ccccc12 0.316 µM
O=C(NCc1ccccc1)C12CN(Cc3ccccc3)CC1C(c1cccc([N+](=O)[O-])c1)=NO2 (centres undefined) 7.94 µM
COc1ccc(C)cc1NC(=O)CN1CCN(S(=O)(=O)c2ccc(F)cc2)CC1 2.51 µM
CCOC(=O)c1c(CC(C)C)csc1NC=O 10 µM
COc1ccccc1CC(=O)Nc1cc2oc3ccccc3c2cc1OC 3.98 µM
CN(C)S(=O)(=O)Oc1ccsc1C(=O)Nc1cccc(Cl)c1 8.91 µM
Cc1nc2cncnc2n(Cc2ccccc2)c1=O 15.8 µM
Cc1onc(-c2c(Cl)cccc2Cl)c1C(=O)N1CCc2ccccc2C1 3.16 µM
Cc1cccc(N/C(=N\S(=O)(=O)c2ccccc2)C(F)(F)F)c1 2.51 µM
COc1ccccc1Nc1nc(-c2sc(NC(=O)c3ccccc3)nc2C)cs1 2.24 µM
CC12CC(NC(=O)N1c1cccc(C(=O)NCc3ccccc3)c1)c1ccccc1O2 (centres undefined) 3.98 µM
Cn1ccnc1SCC(=O)Nc1sccc1C#N 8.91 µM
O=c1c(-c2nnc(SCc3ccc(Cl)cc3Cl)o2)cccn1Cc1ccccc1 11.2 µM
CCOC(=O)C(=Cc1ccc(-c2ccsc2C(=O)OC)o1)C(=O)OCC 1.26 µM
CCSc1nnc(NC(=O)C(C(F)(F)F)C(F)(F)F)s1 7.94 µM
COc1ccc(Oc2ncc3nc(CCc4ccccc4)c(=O)n(C4CC4)c3n2)cc1 12.6 µM
O=C(Oc1ccc(OC(=O)c2ccco2)c(S(=O)(=O)c2ccc(Br)cc2)c1)c1ccco1 0.708 µM
COc1ccc(O[C@H]2C=C[C@@H](c3ccccc3)O[C@H]2COC(=O)CC/C(C)=N\OC[C@@H](O)[C@H]2O[C@H]3OC(C)(C)O[C@H]3[C@@H]2O)cc1 1.58 µM
Cc1ccc(C(C(=O)NCc2ccco2)N(C(=O)CNC(=O)c2cccs2)c2ccc(C)cc2C)cc1 (centres undefined) 0.447 µM
O=S(=O)(C=C(c1ccccc1)c1ccccc1)c1ccccc1 7.08 µM
O=C(NCc1ccco1)Nc1cccs1 11.2 µM
CCNC(=S)NNC(=O)c1cc(C2CC2)nc2ccccc12 2 µM
CC(=O)Nc1ccc(N2C(=O)CSC2c2c(F)cccc2Cl)cc1 (centres undefined) 10 µM
O=S(=O)(N/N=C\c1cn(-c2ccccc2)nc1-c1ccccc1)c1ccccc1 4.47 µM
